Ecoli rRNA inh – selective bacterial rRNA inhibition in E. coli | GFP signal change (wild-type ribosome), % (test concentration not listed) | 350,000 compounds, 1.6% hits | E. coli WT GFP vs humanized-ribosome RFP mutants, fluorescence, 24 h; stronger effect = lower value; DMSO median 0, no signal -100;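 active means significant combined selectivity score with lowered wild-type GFP, culture density cut under 30%, mutant RFP and density less affected; inactive means any of these conditions unmet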
DENV2 CPE – protects cells from dengue virus 2 cytopathic effect; DENV2-infected cells, cytopathic effect rescue, plate reader; CPE inhibition, % at 9.99 µM; 350,000 compounds, 1.7% hits; AID 651640; in the data active means CPE inhibition above about 20%, passing the limit was not always enough; inconclusive means no clear call, values can overlap the other calls; tested in BHK-21 cells
CaV13 FRET inh – Primary screen for inhibitors of IQ motif and Ca2+-dependent inactivation inhibitor domain binding in CACNA1D, Förster resonance energy transfer in living cells, … | 340,000 compounds, 0.098% hits | HEK cells, CFP/YFP FRET ICDI-IQ, plate reader, 10 min; percent FRET-ratio fall versus neutral wells | inhibition, % at 12.3 µM;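 active means mean replicate inhibition of at least 30% and at least 1% of replicates passing that level; inconclusive means only one of the two criteria is met; inactive means neither criterion is met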
PGC1a acetyl inh – lowers PGC1a acetylation signal in U2OS cells | 350,000 compounds, 0.17% hits | inhibition, % at 15.6 µM | AlphaScreen anti-acetyl-lysine; with virally co-expressed GCN5 acetyltransferase;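 active means every replicate shows inhibition of at least 40%; inconclusive means mean inhibition at least 40% but some replicate below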
GSIS activator – primary screen for activators of insulin secretion dependent on glucose, INS-1E cells, GLuc reporter luminescence | AID 743287 | activation, % at 16.6 µM | INS-1E GLuc reporter insulin secretion, 2-3 h | 370,000 compounds, 0.61% hits;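 active means lowest replicate activation of at least 40%, so every replicate reaches that level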
ERAP1 HTS inh – ERAP1 (human) enzyme inhibition | Q9NZ08 | recombinant ERAP1, Leu-AMC fluorescence, 60 min | inhibition, % at 10.7 µM | 340,000 compounds, 0.15% hits | AID 652197;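 active means mean replicate inhibition of at least 30%, or all replicates individually reaching that 30% level; inactive means mean below 30% and not every replicate reaching it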
Target sequence (Q9NZ08 whole entry, looked up): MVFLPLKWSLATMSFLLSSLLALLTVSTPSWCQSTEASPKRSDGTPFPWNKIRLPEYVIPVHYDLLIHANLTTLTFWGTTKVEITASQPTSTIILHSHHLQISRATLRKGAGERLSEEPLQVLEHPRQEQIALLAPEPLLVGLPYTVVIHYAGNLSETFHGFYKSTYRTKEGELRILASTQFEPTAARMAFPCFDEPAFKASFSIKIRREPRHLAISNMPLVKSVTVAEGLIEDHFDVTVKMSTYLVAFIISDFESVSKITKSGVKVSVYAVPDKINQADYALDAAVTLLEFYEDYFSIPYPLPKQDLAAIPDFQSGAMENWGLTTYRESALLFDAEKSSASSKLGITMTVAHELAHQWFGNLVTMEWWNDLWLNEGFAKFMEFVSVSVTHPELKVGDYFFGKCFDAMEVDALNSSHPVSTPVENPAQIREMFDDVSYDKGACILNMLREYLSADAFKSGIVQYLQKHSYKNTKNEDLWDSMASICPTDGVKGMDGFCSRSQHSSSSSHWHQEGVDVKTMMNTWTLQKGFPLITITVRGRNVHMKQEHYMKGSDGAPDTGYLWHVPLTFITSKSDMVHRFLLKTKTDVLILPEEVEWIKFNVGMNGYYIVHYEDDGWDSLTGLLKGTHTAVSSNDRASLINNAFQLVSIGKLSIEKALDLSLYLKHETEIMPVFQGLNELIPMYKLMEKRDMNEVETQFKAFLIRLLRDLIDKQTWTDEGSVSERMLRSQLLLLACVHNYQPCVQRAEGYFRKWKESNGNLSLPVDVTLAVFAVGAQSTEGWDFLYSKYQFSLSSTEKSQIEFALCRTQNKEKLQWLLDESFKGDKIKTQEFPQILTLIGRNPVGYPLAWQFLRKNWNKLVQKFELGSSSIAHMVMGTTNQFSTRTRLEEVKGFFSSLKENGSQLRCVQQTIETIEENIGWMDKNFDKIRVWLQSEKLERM
Large screens that a line does not name were inactive. The list is not random: actives were taken first. Their share in the collection is about 3.2%.

COc1ccccc1C/C(N)=N/OC(=O)c1cccs1	Ecoli rRNA inh -24.6
COc1ccc(S(=O)(=O)N(C)C[C@@H]2Oc3ccc(NS(=O)(=O)c4cn(C)cn4)cc3CC(=O)N([C@@H](C)CO)C[C@@H]2C)cc1	none (no result: CaV13 FRET inh)
O=C(C[C@@H]1CC[C@@H]2NC[C@H](O)COC[C@H]2O1)NCCc1ccccc1	none (no result: CaV13 FRET inh)
CCCc1nc2sc3c(SCC(=O)NCc4ccco4)ncnc3c2c2c1CCC2	GSIS activator 61 (no result: Ecoli rRNA inh, DENV2 CPE, ERAP1 HTS inh)
C/C=C/c1cnc2c(c1)C(=O)N([C@H](C)CO)C[C@H](C)[C@@H](CN(C)C(=O)NC1CCCCC1)O2	none (no result: CaV13 FRET inh)
CSc1ccc(Cn2c(C)c(C(=O)NCc3cccc(C)c3)sc2=O)cc1	DENV2 CPE inconclusive (no result: PGC1a acetyl inh, ERAP1 HTS inh)
C[C@@H]1CCCCO[C@@H](CN(C)C(=O)C2CCCCC2)[C@H](C)CN([C@H](C)CO)C(=O)c2cc(NC(=O)c3ccncc3)ccc2O1	DENV2 CPE 136.0 (no result: CaV13 FRET inh)
CCC1CN(S(=O)(=O)c2ccc3c(c2)NC(=O)CC(=O)N3)c2cc(Cl)ccc2O1 (stereo not drawn)	DENV2 CPE 23 (no result: PGC1a acetyl inh)
CO[C@H]1CN(C)C(=O)c2cc(NS(=O)(=O)c3ccccc3C)ccc2OC[C@@H](C)N(C)C[C@@H]1C	none (no result: CaV13 FRET inh)
C[C@H](CO)N1C[C@H](C)[C@@H](CN(C)S(=O)(=O)c2ccc(Cl)cc2)OCCCC[C@H](C)Oc2ccc(NC(=O)Nc3ccc(C(F)(F)F)cc3)cc2C1=O	DENV2 CPE 36.5 (no result: CaV13 FRET inh, ERAP1 HTS inh)
CO[C@@H]1CN(C)C(=O)c2ccc(NC(=O)Nc3cc(F)ccc3F)cc2OC[C@@H](C)N(C(=O)c2ccccn2)C[C@H]1C	DENV2 CPE 87 (no result: CaV13 FRET inh)
CCOCCCNc1nc2c(c(=O)n(C)c(=O)n2C)n1CCCc1ccccc1	PGC1a acetyl inh 40.3 (no result: Ecoli rRNA inh, DENV2 CPE, GSIS activator, ERAP1 HTS inh)
CC(=O)/C(C#N)=C1\NC(=O)C(Cc2ccc(C)c(Cl)c2)S1 (stereo not drawn)	DENV2 CPE 87.0 (no result: GSIS activator)
C[C@H]1CN([C@@H](C)CO)C(=O)c2cccc(NC(=O)Nc3cccc4ccccc34)c2O[C@H]1CN(C)C(=O)Nc1ccc(C(F)(F)F)cc1	DENV2 CPE 31.9 (no result: CaV13 FRET inh)
CCCC#Cc1ccc2c(c1)O[C@H](CN(C)S(=O)(=O)c1cccc(F)c1)[C@@H](C)CN([C@@H](C)CO)S2(=O)=O	none (no result: CaV13 FRET inh)
CCC(=O)Nc1ccc2c(c1)OC[C@@H](C)N(CCc1ccccc1)C[C@@H](C)[C@@H](OC)CN(C)C2=O	none (no result: CaV13 FRET inh, ERAP1 HTS inh)
Cc1c(C(=O)N2CCCC2)oc2ccc(Br)cc12	Ecoli rRNA inh -30.1, DENV2 CPE 53.2 (no result: PGC1a acetyl inh)
O=C(O)C=Cc1c[nH]c2nccnc12	none (no result: Ecoli rRNA inh, GSIS activator)
COc1ccc(CNC(=O)/C=C/c2ccc(S(=O)(=O)NCc3ccco3)cc2)cc1OC	none (no result: Ecoli rRNA inh, DENV2 CPE, PGC1a acetyl inh, ERAP1 HTS inh)
Nc1[nH]c(C(=O)c2ccc(Br)cc2)c(-c2c(F)cccc2F)c1C(=O)NCCc1c[nH]c2ccccc12	DENV2 CPE 39.3 (no result: Ecoli rRNA inh, PGC1a acetyl inh)
COc1ccc(NC(=O)Cn2cnc3c(cnn3-c3ccc(C)c(C)c3)c2=O)c(OC)c1	GSIS activator 97 (no result: Ecoli rRNA inh, DENV2 CPE, PGC1a acetyl inh, ERAP1 HTS inh)
CC(=O)N1CC(C)Sc2ccc(S(=O)(=O)NCCc3ccccc3)cc21 (stereo not drawn)	Ecoli rRNA inh -25.4
CO[C@@H]1CN(C)C(=O)c2ccc(NC(=O)Nc3cccc(F)c3)cc2OC[C@H](C)N(C(=O)Nc2c(C)noc2C)C[C@@H]1C	none (no result: CaV13 FRET inh)
Cc1ccc(S(=O)(=O)Nc2ccc3c(c2)C(=O)N([C@@H](C)CO)C[C@@H](C)[C@H](CN(C)C(=O)Nc2ccc4c(c2)OCO4)OCCCC[C@@H](C)O3)cc1	none (no result: CaV13 FRET inh)
Cc1cccc(C)c1NC(=O)C1c2ccccc2OCC(=O)N1Cc1ccc2c(c1)OCO2 (stereo not drawn)	Ecoli rRNA inh -22 (no result: PGC1a acetyl inh, ERAP1 HTS inh)
CCc1nnc(NC(=O)C(CC)c2ccccc2)s1 (stereo not drawn)	none (no result: Ecoli rRNA inh, DENV2 CPE, PGC1a acetyl inh, ERAP1 HTS inh)
Cc1ccc(S(=O)(=O)N2CCN(CC(=O)Nc3ccc4c(c3)CCC4)CC2)cc1C	none (no result: Ecoli rRNA inh, DENV2 CPE, ERAP1 HTS inh)
CCCC(=O)Nc1ccc2c(c1)C(=O)N(C)[C@H]1CC[C@H](CC(=O)NCC(F)(F)F)O[C@@H]1CO2	none (no result: CaV13 FRET inh, ERAP1 HTS inh)
C#CCOCCOCCOCCNc1nc(N2CCOCC2)nc(N2CCN(C(=O)[C@H](Cc3ccc(O)cc3)n3cc([C@@H](N)CC(C)C)nn3)CC2)n1	DENV2 CPE 20 (no result: ERAP1 HTS inh)
Cc1noc(C)c1S(=O)(=O)Nc1ccc2c(c1)C(=O)N([C@H](C)CO)C[C@H](C)[C@H](CN(C)C(=O)CCC(F)(F)F)OCCCC[C@@H](C)O2	DENV2 CPE 71.9 (no result: CaV13 FRET inh)
C[C@H](CO)N1C[C@H](C)[C@H](CN(C)C)OCCCC[C@H](C)Oc2ccc(NC(=O)c3ccncc3)cc2C1=O	none (no result: CaV13 FRET inh)
C[C@@H]1CN([C@@H](C)CO)C(=O)c2cc(C#CC3CCCC3)cnc2O[C@H]1CN(C)Cc1ccncc1	none (no result: CaV13 FRET inh)
O=C(c1ccc(F)cc1)N1CC(=O)N2[C@H](C1)[C@H](c1ccc(C#CC3CCCC3)cc1)[C@@H]2CO	none (no result: CaV13 FRET inh)
COc1ccccc1OCCCCN1CCCCC1	none
C[C@H]1CCCCO[C@H](CN(C)Cc2ccc(Cl)c(Cl)c2)[C@@H](C)CN([C@@H](C)CO)C(=O)c2cc(NS(=O)(=O)c3ccc(F)cc3)ccc2O1	DENV2 CPE 22 (no result: CaV13 FRET inh)
COc1ccc(-c2nc(CN3CCC(C(=O)N4CCOCC4)CC3)c(C)o2)c(OC)c1	DENV2 CPE 43.6
CNC[C@@H]1OCCCC[C@H](C)Oc2ccc(NS(=O)(=O)c3ccc(OC)cc3)cc2C(=O)N([C@H](C)CO)C[C@H]1C	none (no result: DENV2 CPE, CaV13 FRET inh, ERAP1 HTS inh)
O=C(O)C[C@@H]1C[C@@H]2c3cc(NC(=O)CC4CC4)ccc3O[C@@H]2[C@H](CO)O1	DENV2 CPE 30.0 (no result: CaV13 FRET inh)
COc1ccc(CN(C)C[C@H]2Oc3ccc(NC(=O)C4CCCCC4)cc3C(=O)N([C@@H](C)CO)C[C@H]2C)cc1	DENV2 CPE 25 (no result: CaV13 FRET inh)
O=C(NCCNC(=O)c1cc(F)cc(F)c1)c1cc(F)cc(F)c1	DENV2 CPE 30
C[C@@H]1CN([C@@H](C)CO)C(=O)c2cccc(NS(=O)(=O)c3ccc(Cl)cc3)c2O[C@H]1CN(C)Cc1ccncc1	DENV2 CPE inconclusive (no result: CaV13 FRET inh)
CC(=O)N1CCN(c2nnc(-c3ccc(C)cc3)c3ccccc23)CC1	GSIS activator 41 (no result: PGC1a acetyl inh)
O=C(NN1C(=O)NC2(CCCCC2)C1=O)c1ccc(Cl)c(Cl)c1	DENV2 CPE inconclusive (no result: Ecoli rRNA inh, GSIS activator)
CN(C)C(=O)c1cccc(-c2ccc3c(c2)[C@@H]2[C@@H](CCN2C(=O)c2cccc(F)c2)[C@H](CO)N3C)c1	DENV2 CPE 39.0 (no result: CaV13 FRET inh)
Nc1ncccc1C(=O)OCC(=O)N1CCN(S(=O)(=O)c2ccc(Cl)cc2)CC1	DENV2 CPE 45.3
Cc1cccc(S(=O)(=O)N2C[C@H]3[C@@H](c4ccccc42)[C@@H](CO)N3Cc2cccnc2)c1	DENV2 CPE 27 (no result: CaV13 FRET inh)
Fc1ccc(CN2[C@@H]3CN(CC(F)(F)F)C[C@H]2C3c2ccccc2)cc1 (stereo partly drawn)	none (no result: DENV2 CPE, CaV13 FRET inh, PGC1a acetyl inh, ERAP1 HTS inh)
Cc1noc(C)c1NC(=O)N(C)C[C@@H]1Oc2ccc(NC(=O)C3CC3)cc2CC(=O)N([C@@H](C)CO)C[C@H]1C	none (no result: CaV13 FRET inh)
C[C@@H](NC(=O)[C@H]1[C@H](CO)[C@H]2Cn3c(cccc3=O)[C@H]2N1CC1CCCCC1)c1ccccc1	DENV2 CPE 24 (no result: CaV13 FRET inh)
C[C@H](CO)N1C[C@H](C)[C@@H](CN(C)Cc2ccc(Cl)c(Cl)c2)OCCCC[C@H](C)Oc2ccc(NS(=O)(=O)c3ccccc3)cc2C1=O	none (no result: CaV13 FRET inh)
COc1cc(Nc2ccn3nccc3n2)cc(OC)c1OC	DENV2 CPE 23
CC1(C(=O)NCC2CC2)C=CC2(CCCCC2)N1C(=O)c1ccccc1 (stereo not drawn)	none (no result: DENV2 CPE, CaV13 FRET inh)
